This is a sample that favours compounds with a hit; in the whole collection about 21% have one here.
Shiga toxin inh: Shiga toxin inhibition | Vero cells, Shiga toxin protein synthesis inhibition reporter | AID 2315 | 9.2% of 290,000 active | inhibition, % at 38.7 µM; in the data active = inhibition mostly above about 28%, no sharp cut-off; inactive = mostly below about 43%; also: 0% is about no effect
Pf growth 48h: P. falciparum growth inhibition at 48 hours (one generation) | P. falciparum luciferase growth in erythrocytes, 48 h | Potency, µM (series often up to 28.7 µM), inactives show top-dose activity change, negative = inhibition, usual class: inhibitors | 5.9% of 310,000 active | AID 504832; also: potency is read from the fitted curve at half-maximal effect; % is scaled to controls: 0 for no effect and ±100 for the full control effect
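Growth was read as firefly luciferase luminescence after a 48 h, 37 C, 5% CO2 exposure of compounds to reporter-bearing P. falciparum cultures (0.1% parasitemia, 2% hematocrit final) in Albumax-supplemented RPMI 1640.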
Cycloheximide cs: affects cycloheximide protein synthesis inhibition readout, counter-screen. cell reporter, cycloheximide protein synthesis inhibition counterscreen. max response, %. 12% of 300,000 active. AID 2314; in the data active = max response mostly above about 13%, no sharp cut-off; inactive = mostly below about 14%; also: read at 38.3 µM for the half of the compounds with a filed dose; 0% is about no effect
Pf growth 96h: P. falciparum growth inhibition at 96 hours; P. falciparum luciferase reporter growth, 96 h; Potency, µM (series often up to 28.7 µM), for inactives: at the top dose activity change, negative = inhibition, actives largely listed as inhibitors; 6.9% of 320,000 active; AID 504834; also: potency is read from the fitted curve at half-maximal effect; % is scaled to controls: 0 for no effect and ±100 for the full control effect
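Readout is luminescence from an integrated firefly luciferase in P. falciparum. Red cells, 2% hematocrit and 0.05% parasitemia final, were cultured with compound through two parasite generations (96 hours) at 37 C, 5% CO2.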
NS1 function inh: influenza NS1 inhibition | Potency, µM (doses to about 46.1 µM), for the others: at the top dose activity, positive = more growth | 0.4% of 270,000 active | AID 2326; calls by dose curve; also: potency is read from the fitted curve at half-maximal effect; actives are rising curves; nearly all actives have a fitted effect of over 50% in size
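Read-out: OD600 growth recovery of NS1-expressing budding yeast. Cells grown overnight at 30C in -URA glucose medium, washed, resuspended and diluted 1:100 in 2% galactose assay medium, pH 6.0. Same strain lacking NS1 served as positive control.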
* = called active by the depositor; ? = inconclusive; / = no result shown; [ ] = another dose, or the depositor's remark. Unless noted, calls follow the shape of the dose curve; as a rule, active = well fitted inhibition curve with a large enough effect; inconclusive = small, poorly fitted or top-dose-only effect, or another doubt; inactive = no such curve, though single readings can be large or run the other way.

SMILES	Shiga toxin inh	Pf growth 48h	Cycloheximide cs	Pf growth 96h	NS1 function inh
C[C@H](NC(=O)CNC(=O)[C@@H](NC(=O)[C@H](Cc1ccccc1)NC(=O)CNC(=O)CNC[C@@H](N)Cc1ccccc1)[C@@H](C)O)C(=O)N[C@@H](CCCN=C(N)N)C(=O)N[C@@H](CCCCN)C(=O)N[C@@H](CO)C(=O)N[C@@H](C)C(=O)N[C@@H](CCCN=C(N)N)C(=O)N[C@@H](CCCCN)C(N)=O	-10	/	-2	/	/
Oc1ccc(Br)cc1C=Nc1cccn2cc(-c3ccccc3)nc12	81*	279%	35*	?	/
CC1=NC(C(F)(F)F)(C(F)(F)F)C(C#N)=C(C)N1	-3	3%	-3	/	-7%
CC(C)C(=O)Nc1cccc(-c2nc3ccccc3o2)c1	11	25%	5	/	-16%
COc1ccc(OCC(=O)NCC(c2cccs2)N2CCOCC2)cc1 (stereo unspecified)	/	-7%	/	0%	/
Nn1cnnc1N/N=C/c1ccc(Cl)cc1Cl	16	35%	12*	-24%	-46%
COc1ccccc1NC(=O)c1ccc[n+]([O-])c1	7	37%	-3	?	5%
O=C(Nc1cccc(S(=O)(=O)NC2=NCCC2)c1)c1cc(Cl)ccc1[N+](=O)[O-]	/	?	/	19%	/
COc1ccc(CCNC(=O)CSc2nnc3ccc(-c4cccnc4)nn23)cc1	-9	?	-5	?	/
O=C(Nc1ccc2nc(-c3ccc(Br)o3)[nH]c2c1)c1cccs1	52*	?	45*	?	-47%
O=C(CNc1ccccc1)N/N=C/c1ccc([N+](=O)[O-])o1	19	3.7µM*	1	2.6µM*	-4%
Cc1csc2nc(CSc3ccc(Cl)cc3)cn12	79*	120%	49*	3.7µM*	-40%
Cc1ccc(NC(=O)CO/N=C/c2ccc(N(C)C)cc2)cc1	-10	13%	10	40%	-5%
CCOC(=O)c1c(C)oc2c1c(CN1CCN(CCO)CC1)c(O)c1ccccc12	118*	124%	36*	213%	/
CCOc1ccccc1/C=C/c1onc(C)c1S(=O)(=O)N1CCC(C(=O)NC)CC1	-1	?	-3	-24%	9%
CS(=O)(=O)Nc1ccc(OCc2ccccc2)cc1	55	/	19*	11%	0%
CCCc1nc(-c2ccc(-c3ccc(F)cc3)cc2)no1	29	/	18*	?	-11%
COc1ccc(S(=O)(=O)N(NC2=NS(=O)(=O)c3ccccc32)C(=O)C(C)C)cc1	-7	?	-4	1%	-3%
COc1ccc(C(=O)N2CCN(c3cccc(Cl)c3)CC2)cc1	36	25%	11	-13%	3%
CCOc1ccc(C(=O)CCC(=O)N2CCN(c3ncccn3)CC2)cc1	-3	?	10	?	-2%
COc1cc2c(cc1OC)-c1cc3ccc4c(c3c[n+]1CC2)OCO4	-9	1µM*	-1	0.15µM*	7%
COc1ccccc1N(CC(=O)NC(C)(C)C)S(=O)(=O)c1cccs1	14	-8%	6	-11%	-14%
Cc1ccc(CNC(=O)CCS(=O)(=O)c2ccc3c(c2)oc(=O)n3C)cc1	-3	-26%	-2	-30%	11%
CCOc1ccccc1/C=C/c1onc(C)c1S(=O)(=O)N1CCC(C(=O)NC(C)(C)C)CC1	-5	15µM*	1	54%	?
COc1ccc(N2CCOCC2)c(NC(=O)c2cccc3ccccc23)c1	-3	3.7µM*	-3	7%	-107%
SMILES	Shiga toxin inh	Pf growth 48h	Cycloheximide cs	Pf growth 96h	NS1 function inh
CC(C)N(Cc1ccccc1)C(=O)CCS(=O)(=O)c1ccc2c(c1)oc(=O)n2C	-3	-18%	-4	?	8%
Cc1ccc(NC(=O)CC(=O)Nc2ccc(C)cc2C)c(C)c1	3	8%	7	0%	-6%
O=C(Nc1cc(Cl)ccc1-n1cncn1)c1ccc([N+](=O)[O-])s1	-23	?	19*	?	-105%
Cc1c(CCOC(=O)c2cc([N+](=O)[O-])cc([N+](=O)[O-])c2)sc[n+]1CCCCS(=O)(=O)[O-]	-1	4%	4	1%	/
COc1ccc(OC)c(NC(=O)Cn2c(-c3ccc(Cl)cc3)noc2=O)c1	20	4.1µM*	-4	173%	0%
O=C(COC(=O)C1Cc2ccccc2CN1C(=O)c1ccccc1)Nc1ccc(SC(F)F)cc1 (stereo unspecified)	-7	-2%	0	16%	12%
Cc1ccc(O)c(NC(=S)NC(=O)/C=C/c2ccccc2)c1	7	-20%	5	0%	-11%
O=C(CSCc1c(F)cccc1F)Nc1ccccc1	116*	80%	54*	?	-6%
COC(=O)c1ccc(NC(=O)c2ccccc2)o1	81*	48%	38*	36%	-1%
Cn1c(CCNC(=O)c2cc(COc3ccc(F)c(F)c3)on2)nc2ccccc21	73*	1%	16	?	-14%
CCN(CC)CCCC(C)NC(=O)c1cccc(S(=O)(=O)N2CCc3ccccc32)c1 (stereo unspecified)	31	0%	-3	-5%	/
O=C(O)CCSCCCN1C(=O)c2cccc3cccc(c23)C1=O	-5	-21%[5.75 µM]	0	-55%	/
CC(C)N=C1NN=C(c2ccc(Cl)c(Cl)c2)CS1	102*	-64%	38*	-47%	/
COc1ccccc1N1CCN(/N=C/c2cccc(O)c2)CC1	85*	56%	29*	-27%	-34%
Cc1onc(-c2ccccc2)c1C(=O)NCC1COc2ccccc2O1 (stereo unspecified)	-16	28%	8	/	-7%
Cc1ccc(-c2c(C)sc(=NC(=O)c3ccco3)n2C)cc1	97*	60%	67*	132%	-64%
O=c1[nH]cc(F)c(=O)[nH]1	0	6.6µM*	-1	4.7µM*	-34%
Cc1ccc2cc(CN(Cc3ccco3)S(=O)(=O)c3c(C)ccc4nsnc34)c(=O)[nH]c2c1	30	?	-2	4%	-27%
Cc1cc(COc2ccccc2OCc2cc(C)no2)on1	-2	2%	0	/	-5%
CCCSc1nsc(NC(=O)c2cccnc2OCC)n1	22	0%	11	-11%	-5%
O=C(Nc1ccc(N2CCOCC2)c(Cl)c1)c1cccnc1	53*	71%	26*	27%	-11%
O=C(Nc1ccc(Cl)c(Cl)c1)c1cccnc1	/	48%	35*	?	-65%
Fc1ccccc1CSc1nc2ncc(Br)cc2[nH]1	27	/	22*	13µM*	-6%
O=C(COC(=O)c1cc(-c2ccc(Cl)s2)nc2ccccc12)NCc1ccco1	18	-2%	16*	/	15%
O=C(CCc1nc(-c2ccccc2)no1)N1CCCC1	21	66%	14	?	1%
O=C(Nc1ccccc1-c1ccccc1)c1cccc(C(F)(F)F)c1	-8	2%	-7	?	-4%
Nc1nc(N)nc(-c2ccc(Cl)cc2)n1	25	/	29*	107%	-3%
CCn1nc(C)c(Br)c1C(=O)Sc1ccccc1Cl	-3	17%	-3	18%	-1%
CN(NC1OC(=O)c2ccccc21)c1ccccc1[N+](=O)[O-] (stereo unspecified)	10	-8%	10	7%	1%
CC(NC(=O)c1cc([N+](=O)[O-])cc([N+](=O)[O-])c1)C1CC2CCC1C2 (stereo unspecified)	-8	?	-4	?	-4%

Compound activity (PubChem BioAssay)
